# Test results published in PubChem BioAssay AID2521 (Sanford-Burnham Center for Chemical Genomics, 2010).
# Hit rate of the full screen: of about 330,000 compounds, about 1,100 (0.33%) were called active.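 How the source made its calls: active means inhibition above about 40% at 20 µM (limit read from the data); inactive means the rest.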 What follows is part of a selection rich in actives, with near analogues and random picks from the rest.
# Target: Apelin receptor (Homo sapiens) (UniProt P35414)
# Sequence (P35414 whole entry, looked up): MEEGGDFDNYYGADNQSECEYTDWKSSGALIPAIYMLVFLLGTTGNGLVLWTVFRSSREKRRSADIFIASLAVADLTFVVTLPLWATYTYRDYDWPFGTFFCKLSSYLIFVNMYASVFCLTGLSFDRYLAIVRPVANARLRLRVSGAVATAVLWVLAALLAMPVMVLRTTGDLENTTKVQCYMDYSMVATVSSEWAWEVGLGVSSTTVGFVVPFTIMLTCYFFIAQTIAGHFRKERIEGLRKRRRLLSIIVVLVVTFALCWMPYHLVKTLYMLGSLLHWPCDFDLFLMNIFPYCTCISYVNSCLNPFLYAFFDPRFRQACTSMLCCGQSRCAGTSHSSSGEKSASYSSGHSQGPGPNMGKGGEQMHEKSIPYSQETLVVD
# Experiment: blockade of apelin-induced APJ beta-arrestin recruitment – CHO-K1 cells, beta-arrestin complementation, luminescence, primary screen (AID 2521);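 further: cells challenged with 10 nM apelin-13 agonist together with compound; plate controls were apelin-13 plus DMSO wells for no effect and DMSO wells lacking apelin-13 for full effect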
# Details: at 20 µM, stronger effect = higher value
row,SMILES,inhibition
1,Cc1nc(CN2CCN(C(=O)CCc3nnc(Cc4c[nH]c5ccccc45)o3)CC2)cs1,21.1% (inactive)
2,COc1ccc(CCC(=O)c2ccc(OC)cc2)cc1,-11.9% (inactive)
3,Cn1c(N)cc(-c2ccc(F)cc2)c(C#N)c1=O,16% (inactive)
4,Cc1cc(CNCc2c(C(=O)N(C)Cc3ccccc3)nc3ccccn23)nn1C,12.9% (inactive)
5,O=C(Nc1c2c(nn1-c1cccc(Cl)c1)CS(=O)(=O)C2)c1cccs1,-12.4% (inactive)
6,Cc1cc(/C=N/Nc2ccc([N+](=O)[O-])cn2)c(C)n1-c1cccc(C(=O)O)c1,42.4% (active)
7,COc1cccc(C(=O)N/N=C(\C)c2cccc(NC(=O)c3ccc(F)cc3)c2)c1OC,-21.2% (inactive)
8,CCOC(=O)[C@H]1CCC[C@@H](NS(=O)(=O)c2ccc(NC(C)=O)cc2)C1,6.91% (inactive)
9,COc1cc(/C=C2/SC(=S)N(Cc3ccccc3)C2=O)cc(OC)c1O,44.9% (active)
10,COc1ccc(NC(=O)CCCC(=O)c2ccccc2)cc1,-8.49% (inactive)
11,Cn1cccc1C(=O)OCC(=O)c1ccc(Br)s1,6.14% (inactive)
12,CCN(CC)CCCSc1nc2ccccc2s1,5.23% (inactive)
13,CCOC(=O)C1=C(NC(=S)NC(=O)c2ccccc2)c2ccccc2CC1(C)C,-12.1% (inactive)
14,CNC(=O)c1sc(NCc2ccccc2OC)nc1C,-1.64% (inactive)
15,Cc1ccc(C(=O)N(CN2CCCC2=O)c2ccc(F)cc2)cc1,-13.9% (inactive)
16,CCCOc1ccc(N2CC(C(=O)Nc3ccccn3)CC2=O)cc1 (configuration not stated),-12.1% (inactive)
17,COc1cc(Nc2nc3ccc(Cl)cc3n3cnnc23)cc(OC)c1OC,-3.66% (inactive)
18,S=C(NNC(=S)NC1CC2C=CC1C2)NC1CC2C=CC1C2 (configuration not stated),9.22% (inactive)
19,COc1cccc(NC(=O)C/C(C)=N/NC(=O)C2CCCCC2)c1,-8.71% (inactive)
20,CC(C)NC(=O)C(c1ccc(F)cc1)N(C(=O)CCC(=O)Nc1ccccn1)c1ccccc1F (configuration not stated),21.5% (inactive)
21,Cc1cnc(NC(=O)c2ccccn2)s1,9.6% (inactive)
22,COc1ccc(/C=N/N=C2/C(=O)Nc3ccccc32)cc1O,-11.9% (inactive)

row,SMILES,inhibition
1,COC(=O)c1cc(NC(=O)CN2CCC(C(N)=O)(N3CCCCC3)CC2)cc(C(=O)OC)c1,12.5% (inactive)
2,O=C(CN(C(=O)CNC(=O)c1cccs1)c1cccc(F)c1)NC1CCCCC1,15.9% (inactive)
3,Cc1c(NC(=O)CSc2cccc3cccnc23)c(=O)n(-c2ccccc2)n1C,21.8% (inactive)
4,CC(C)C(=O)N1CCC2(CC1)Oc1ccc(F)cc1C(=O)C21CC(c2ccccc2)=NO1 (configuration not stated),-0.0582% (inactive)
5,Cc1ccc(/C=N/NC(=S)Nc2cccc(S(=O)(=O)N(C)C)c2)o1,-8.56% (inactive)
6,S=C(NNC(=S)NC1CC2CCC1C2)NC1CC2C=CC1C2 (configuration not stated),40.2% (active)
7,CCC1Nc2ncnc(N3CCN(c4ccccc4)CC3)c2N(Cc2ccc(Cl)cc2)C1=O (configuration not stated),85.9% (active)
8,O=C(NC(=S)Nc1ccc(Cl)c(C(=O)O)c1)c1cncc(Br)c1,35.2% (inactive)
9,CC1CCN(C(=O)c2cc3nc(C4CC4)cc(C(F)(F)F)n3n2)CC1,1.74% (inactive)
10,CCc1ccc2c(c1)C1(NN=C(c3ccccc3)S1)C(=O)N2 (configuration not stated),43.3% (active)
11,CC(=O)C1=C(O)C(=O)N(c2ccc(S(N)(=O)=O)cc2)C1c1ccccc1F (configuration not stated),59% (active)
12,Cc1cc(Cl)nc(NC(=O)Nc2cccc(Cl)c2)n1,12.4% (inactive)
13,O=C(CN1CCN(c2ccc(Cl)cc2)CC1)c1ccccc1,-15.1% (inactive)
14,Oc1ccc(N=Nc2nccs2)c(O)c1,47.6% (active)
15,O=C(CSc1ncnc2c1nnn2Cc1ccc(F)cc1)NC1CCCC1,23.2% (inactive)
16,O=C(N=C1SC2CS(=O)(=O)CC2N1c1ccccc1)c1ccccc1 (configuration not stated),-0.987% (inactive)
17,CCCCC(=O)Nc1c2c(nn1-c1ccc([N+](=O)[O-])cc1)CS(=O)(=O)C2,9.67% (inactive)
18,COC(=O)c1ccc(NCC(=O)c2ccccc2)cc1,72.4% (active)
19,CSCCC(NC(=O)COc1ccccc1)C(=O)OCC(=O)c1cc2ccccc2o1 (configuration not stated),56.3% (active)
20,Cc1ccc(C(=O)OC2=CC(=O)CC(C)(C)C2)cc1,-13.7% (inactive)
21,CCCc1nc2oc3c(OCC)ncnc3c2c2c1COC(C)(C)C2,1.23% (inactive)
22,O=C(c1cccc(-n2cccc2)c1)N1CCN(S(=O)(=O)c2ccc(F)cc2)CC1,-9.43% (inactive)

row,SMILES,inhibition
1,O=C(Cc1c(Cl)cccc1Cl)NC1CC1,14.9% (inactive)
2,CCCCCCNC(=O)CSc1nccn1Cc1ccccc1,15.6% (inactive)
3,COc1cccc(/C=C2/SC(=S)N(CC(=O)NC3C=CS(=O)(=O)C3)C2=O)c1 (configuration not stated),2.32% (inactive)
4,Cc1cc(C)n(-c2nc(O)cc(=O)[nH]2)n1,9% (inactive)
5,CC(C)c1ccc(NS(=O)(=O)c2cn(C)c(=O)n(C)c2=O)cc1,7.41% (inactive)
6,Cn1cnc2c1c(=O)n(Cc1c(Cl)cccc1Cl)c(=O)n2C,-5.54% (inactive)
7,COc1cccc(NC(=O)C(=O)c2cn(CC(=O)N3CCOCC3)c3ccccc23)c1,-7% (inactive)
8,O=C(c1ccccc1F)N(Cc1ccccc1)Cc1ccccc1,-6.53% (inactive)
9,CC(=O)Nc1ccc(S(=O)(=O)Nc2nc3n(n2)C(c2ccccc2)CC(=O)N3)cc1 (configuration not stated),-9.74% (inactive)
10,CCN(CC(=O)Nc1ccc(OC)cc1)C(=O)CSCc1ccc(C)cc1,12.9% (inactive)
11,CN(C)CCOc1cccc(Br)c1,7.12% (inactive)
12,O=C(O)C1CCCN(CCC=C(c2ccccc2)c2ccccc2)C1 (configuration not stated),6.7% (inactive)
13,COc1ccc(N2CCN(C(=O)CNS(=O)(=O)c3ccc(C)c(C)c3)CC2)cc1,3.43% (inactive)
14,O=C1C(Cc2ccc(O)cc2)NC(=S)N1Cc1ccccc1 (configuration not stated),7.09% (inactive)
15,CC(=O)C1=C(O)C(=O)N(c2ccc(Br)cc2)C1c1ccc([N+](=O)[O-])cc1 (configuration not stated),18.2% (inactive)
16,COC(=O)c1sccc1NC(=S)Nc1ccc(C)cc1,-10.8% (inactive)
17,CN1CCN(/N=C2/C(=O)Nc3ccc([N+](=O)[O-])cc32)CC1,2.6% (inactive)
18,CC1CCCCN1C(=O)CCS(=O)(=O)Cc1ccccc1 (configuration not stated),11.3% (inactive)
19,Cc1ccc(N2CCN(S(=O)(=O)c3ccc(F)cc3)CC2)c(C)c1,17.5% (inactive)
20,O=C1Nc2ccc(Br)cc2/C1=N/N=C/C1=C(N2CCOCC2)C(=C\c2ccccc2)/CC1,46.4% (active)
21,COC(=O)c1ccccc1NC(=O)C1CCN(C(=O)N2CCOc3ccccc32)CC1,4.33% (inactive)
22,CN1/C(=c2/s/c(=C3/C(=O)N(c4ccccc4)NC3=Nc3ccccc3)n(C)c2=O)C(C)(C)c2ccccc21,40.6% (active)

row,SMILES,inhibition
1,C=CCn1c(C(C)NC(=O)CC)nc2ccccc21 (configuration not stated),8.11% (inactive)
2,CC(=O)Nc1ccc(NC(=O)CSC2=NS(=O)(=O)c3ccccc3N2)cc1,17.4% (inactive)
3,Cc1ccc(N=Cc2c(O)n(-c3nccs3)c(=O)c3ccccc23)c(C)c1,-0.923% (inactive)
4,Cc1cccc(NC(=O)Cc2ccc(Br)cc2)n1,-4.98% (inactive)
5,Cc1cccc(NC(=S)Nc2ccc(Cl)c(Cl)c2)c1,9.23% (inactive)
6,CSCCC(NC(=O)COc1ccccc1)C(=O)OCCOc1ccc(Br)cc1 (configuration not stated),0.665% (inactive)
7,O=C(CSc1nnnn1C1CCCC1)N1CCCCC1,-7.07% (inactive)
8,CCCNc1ncnc2sc(C)c(C)c12,19.7% (inactive)
9,CC(C)(C)c1cc(C(=O)NN)n(Cc2ccc(Cl)cc2Cl)n1,-15% (inactive)
10,COc1ccc(NC(=O)/C(Cl)=C(/Cl)S(=O)Cc2ccc(C)cc2)cn1 (configuration not stated),89.8% (active)
11,COc1ccc(CS(=O)/C(Cl)=C(/Cl)C(=O)Nc2ccc(OC)nc2)cc1 (configuration not stated),67.6% (active)
12,Cc1nc2cc(NCc3cccs3)ccc2n1C,1.26% (inactive)
13,Cc1cc2c(c(=O)n1C)C(C(C)C)C(C#N)=C(N)O2 (configuration not stated),-2.07% (inactive)
14,CNC(=O)Nc1cc(C(C)(C)C)no1,8.23% (inactive)
15,CCC(C)NC(=O)N[C@@H](CCSC)C(=O)O (some centres not stated),3.5% (inactive)
16,O=C(/C=C/c1cccs1)NCc1cccnc1,-1.62% (inactive)
17,COCC(C)OC(=O)c1c(N)n(CCCN2CCOCC2)c2nc3ccccc3nc12 (configuration not stated),10.9% (inactive)
18,COc1ccc(CCNC(=O)C2CCCN(S(=O)(=O)c3ccc(OC)cc3)C2)cc1 (configuration not stated),12.2% (inactive)
19,O=C(NNc1cc(Cl)ccc1Cl)c1cccnc1Cl,-13.7% (inactive)
20,Cc1cc(C(F)F)n2nc(C(=O)Nc3ccc(S(=O)(=O)NC45CC6CC(CC(C6)C4)C5)cc3)nc2n1,10.3% (inactive)
21,C/C(=N\NC(=O)c1ccccc1F)c1ccccn1,57.1% (active)
